Bioassay records: PubChem BioAssay, National Center for Advancing Translational Sciences (NCATS)
D1 antag – Antagonist of Human D 1 Dopamine Receptor: qHTS | D(1A) dopamine receptor (Homo sapiens), P21728 | HEK293 TREx D1 cells, calcium flux, dopamine EC80; active compounds read low | activity change, negative = inhibition, % at 10 µM | 360,000 tested, 3.2% active | AID 504652, 2011; in the data active = activity change below about -30%; note: % is set by controls: 0 for no effect and ±100 for the full control effect
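Kinetic fluorescence of a calcium dye serves as the read-out. D1-expressing Hek293 Trex cells, induced overnight at 30 C, are exposed to compound for 180 s before an EC80 dopamine addition, then read 180 s further.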
DRD3 agonist – qHTS of D3 Dopamine Receptor Agonist: qHTS | D3R DiscoveRx beta-arrestin cells, luminescence, 90 min | max activation, % | 410,000 tested, 0.58% active | AID 652048, 2013; in the data active = max activation above about 30%; note: 0% is about no effect
Target sequence (P35462 whole entry, looked up): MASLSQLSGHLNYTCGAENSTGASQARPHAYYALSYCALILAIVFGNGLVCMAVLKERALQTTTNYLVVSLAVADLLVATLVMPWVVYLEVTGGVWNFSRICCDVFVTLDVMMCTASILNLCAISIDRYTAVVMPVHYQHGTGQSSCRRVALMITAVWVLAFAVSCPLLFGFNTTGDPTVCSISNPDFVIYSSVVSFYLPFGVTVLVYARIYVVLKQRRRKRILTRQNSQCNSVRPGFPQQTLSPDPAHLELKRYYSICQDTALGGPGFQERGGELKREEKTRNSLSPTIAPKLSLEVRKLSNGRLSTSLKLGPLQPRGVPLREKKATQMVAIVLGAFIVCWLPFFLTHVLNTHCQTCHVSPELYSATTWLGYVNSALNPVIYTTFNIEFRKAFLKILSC
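Agonist mode: compounds and dopamine controls were applied to plated cells for 90 min at 37 degrees C after an overnight attachment at 1500 cells/well. Luminescent read-out followed 30 - 60 minutes at room temperature with DiscoveRx detection reagent.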
D1 potentiator – Potentiators of Human D1 Dopamine Receptor: qHTS. D(1A) dopamine receptor (Homo sapiens), P21728. HEK293 TREx D1 cells, calcium flux, dopamine EC20 potentiation. potentiation, % at 10 µM. 360,000 tested, 0.036% active. AID 504651, 2011; in the data active = potentiation above about 30%; note: 0% is about no effect
D1 ag – Allosteric Agonists of the Human D1 Dopamine Receptor: qHTS; HEK293 T-REx D1 cells, calcium flux, agonist mode; activation, % at 2 µM; 360,000 tested, 1% active; in the data active = activation above about 30%; note: 0% is about no effect
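Agonism was scored from calcium flux recorded over 180 s (1 read/s) after pintool compound addition, following a 10-cycle baseline. Cells were inducible force-coupled HEK293 TREx D1, plated overnight at 30 C and loaded with no-wash calcium dye.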
DRD3 antagonist – qHTS of D3 Dopamine Receptor Antagonist: qHTS; D3R cells, DiscoveRx beta-arrestin luminescence, antagonist mode; active compounds read low; max response, negative = inhibition, %; 360,000 tested, 2.5% active; AID 652054, 2013; in the data active = max response below about -50%; note: % is set by controls: 0 for no effect and ±100 for the full control effect
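Cells expressing the human receptor were seeded at 1500 cells/well, incubated overnight at 37 degrees C in 5% CO2, then exposed to library compounds with dopamine controls for 90 minutes at 37 degrees C before luminescent detection.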
Active calls of the source: *; ? = inconclusive; · = no result shown; ! = not active in a repeat. Sampled rows, rich in hits. Any-hit rate of the full collection: about 6.1%.

SMILES	D1 antag	DRD3 agonist	D1 potentiator	D1 ag	DRD3 antagonist
Cc1ccccc1OCCSc1nc2ccc(NC(=O)c3ccccc3)cc2s1	-33*	-11	-2	17	·
CCOc1ccccc1NC(=O)CN1C(=O)CC(c2ccco2)Sc2ccccc21 (stereo unspecified)	0	3	-2	1	·
O=C(Cc1ccc(Cl)cc1Cl)NCc1cccnc1	-41*	-1	-3	0	6
CCOC(=O)C(Oc1ccc2c(-c3ccccc3)cc(=O)oc2c1)c1ccccc1 (stereo unspecified)	-31*	9	-7	5	3
CN(c1ccccc1)S(=O)(=O)c1nnc(NC(=O)c2ccccc2)s1	-10	-16	5	-2	·
Nc1nc(Cl)nc2c1ncn2[C@@H]1O[C@H](CO)[C@@H](O)[C@@H]1F	·	1	·	·	·
COc1cccc(C(=O)OCC(=O)NC23CC4CC(CC(C4)C2)C3)c1	·	3	·	·	-1
CCN(CC)CCCOc1ccc(C)cc1Br	-38*	1	-9	4	-75*
Cc1ccc(C)c(CN2C(=O)C3(c4ccccc42)N(c2ccc(Cl)cc2)C(=O)CS3(=O)=O)c1 (stereo unspecified)	-5	-6	3	1	·
Cc1cc(SCC(=O)OCC(=O)NC(C)c2ccccc2)c(C)cc1Br (stereo unspecified)	-41*	-3	-1	8	4
COc1ccc(/C=C/C(=O)Nc2nc3n(n2)C(c2ccc(F)cc2)C=C(c2ccccc2)N3)cc1 (stereo unspecified)	13	1	0	4	·
CCN(c1ccccc1)S(=O)(=O)c1nnc(NC(=O)COc2ccc(OC)cc2)s1	7	-6	-2	-1	·
CCc1ccc(Nc2nnc(SCC(=O)N(C)C3CCS(=O)(=O)C3)s2)cc1 (stereo unspecified)	-70*	1	-2	1	-7
CCCNC(=S)N1CCN(c2nc(-c3cccc(OC)c3)cs2)CC1	-28	0	-6	6	0
Cc1nc(-c2ccc(Cl)cc2)sc1CCNC(=O)C(=O)Nc1ccc2c(c1)OCO2	-17	9	-2	5	·
O=C(Nc1ccccc1C(=O)O)c1ccc(NC(=O)C2CC2)cc1	-11	15	-6	1	54
Cc1c(Cl)cccc1-n1ncc(C(=O)NC2CCCC2)c1C1CCN(C(=O)OC(C)(C)C)CC1	-80*	5	3	0	·
Cc1ccc2[nH]c(CSc3nnc(NC(=O)COc4ccccc4C)s3)cc(=O)c2c1	-6	0	-3	0	·
COc1ccc(C(CNC(=O)c2oc3ccc(F)cc3c2C)N2CCCCC2)cc1 (stereo unspecified)	-5	-23	0	4	-104*
O=C(C1=C(O)C(=O)N(CCN2CCOCC2)C1c1cccc(Br)c1)c1cc2ccccc2o1 (stereo unspecified)	10	-6	0	5	-11
CC(C)(C)CC(=O)NCC(c1ccc2c(c1)OCO2)N1CCN(c2ccccc2)CC1 (stereo unspecified)	8	-21	-2	0	·
COc1ccc(C(=O)N/N=C/c2cccnc2)cc1	-5	-1	6	5	0
Cc1cccc(OCC(=O)O/N=C(\N)c2ccc(Cl)cc2)c1	-43*	2	0	-1	-5
NCCS	2	65*!	5	1	-85*
OC(COc1ccc2cc(Br)ccc2c1)CN1CCN(c2ccccn2)CC1 (stereo unspecified)	-6	227*	16	-1	8
SMILES	D1 antag	DRD3 agonist	D1 potentiator	D1 ag	DRD3 antagonist
CCc1nnc(N/N=C\c2ccc(OC(C)=O)c(OC)c2)n1N	5	-3	0	1	1
O=C(NCCN1CCCCC1)c1cc(COc2c(F)cccc2F)on1	3	-28	-1	6	-62*
O=[N+]([O-])c1cccnc1N1CCC(c2cc(-c3ccc(Cl)cc3)n[nH]2)CC1	-33*	-2	0	3	?
CCc1ccc(NC(=O)C(NS(=O)(=O)c2cccs2)C(C)C)cc1 (stereo unspecified)	6	-4	-1	-1	·
O=C(CCc1nc(-c2ccccc2)no1)Nc1cc(C(F)(F)F)ccc1Cl	14	8	6	61*	-1
O=C(/C=C\c1ccccc1)NC1CC(=O)N(c2ccccc2)C1 (stereo unspecified)	·	45*	-2	0	·
Cc1cccc(N2CCN(C(=O)c3cccc(-n4c(C)nc5cccnc54)c3)CC2)c1C	0	7	-2	2	·
COc1ccc(OC)c(CNC(=O)c2ccc3c(c2)c(C)c(C)n3Cc2ccc(Cl)cc2)c1	-10	-12	-4	4	·
CCOc1ccc(S(=O)(=O)N2CCCC(C(=O)NCc3cccnc3)C2)cc1 (stereo unspecified)	-31*	1	-9	1	19
CC1CCN(CCCC(=O)c2ccc(F)cc2)CC1	·	-21	·	·	·
COc1ccc(-n2nnnc2C(CCc2ccccc2)N2CCN(C/C=C/c3ccccc3)CC2)cc1 (stereo unspecified)	·	-18	·	·	-76*
NC(=S)Nc1ccc(Oc2ccc(NC(N)=S)cc2)cc1	-30*	8	-2	1	-17
Cc1cc(C(F)(F)F)n2nc(C)c(-c3ccc(Cl)cc3)c2n1	14	2	-3	5	31
Cn1c(N)c(C(=O)COC(=O)c2cc(C(F)(F)F)nc3ccccc23)c(=O)n(C)c1=O	13	·	-4	1	·
CCc1ccc(CN2CCC(n3nccc3NC(=O)c3ccccc3C)CC2)cc1	-6	8	-4	15	21
COc1ccc(NC(=O)c2cnn(-c3ccccc3)c2C)c(OC)c1	5	0	-2	2	-61*
Cc1oc(-c2ccc(Cl)cc2)nc1CSc1nnc(C)n2c1cc1sccc12	-9	-17	-6	1	·
OCCC1CN(Cc2ccc3c(c2)CCO3)CCN1Cc1ccc(F)cc1 (stereo unspecified)	-8	-16	1	3	-59*
N/C(=N\OC(=O)c1cccnc1)c1ccccc1Cl	8	0	-5	1	7
N#Cc1nc(COc2cccc(Cl)c2)oc1NCCc1ccccc1	1	-9	-5	1	·
CCn1c(CN2CCCCC2)nc2cc(S(=O)(=O)N3CCCCC3)ccc21	-3	-10	-4	1	-81*
